# Results reported in paper PMC9911399, “Two distinct binding modes provide the RNA-binding protein RbFox with extraordinary sequence specificity”.
# Substitutions are numbered along the chain they refer to; changes in the protein carry UniProt numbers. In all, about 16,000 sequences were measured (“ka relative to ugcaugu”: median about 0.0091, highest 2% from about 0.032 on). Only a selection was taken, and the highest values are over-represented in it overall.
# T1: RBFOX1 RRM (Homo sapiens, UniProt Q9NWB1 109-208)
# T1 sequence: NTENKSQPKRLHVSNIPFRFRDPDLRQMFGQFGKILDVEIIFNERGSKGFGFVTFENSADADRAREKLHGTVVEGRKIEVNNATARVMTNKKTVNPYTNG
# B1: AAAUGGU (DNA:RNA)
# RNA: GGGAGACCGGAAUUCAGAUUGUCCAAAUGGUUUAAAUCCCGUCGUAGCCACCA
# DNA 1: CAATCTGAATTCCGGTCTCCC
# DNA 2: TGGTGGCTACGACGGGATT
# B2: GAUCCGC (DNA:RNA)
# RNA: B1 RNA with A25G, A27U, U28C, G29C, U31C
# DNA 1: CAATCTGAATTCCGGTCTCCC
# DNA 2: TGGTGGCTACGACGGGATT
# B3: CCACACG (DNA:RNA)
# RNA: B1 RNA with A25C, A26C, U28C, G29A, G30C, U31G
# DNA 1: CAATCTGAATTCCGGTCTCCC
# DNA 2: TGGTGGCTACGACGGGATT
# B4: CUAAGCU (DNA:RNA)
# RNA: B1 RNA with A25C, A26U, U28A, G30C
# DNA 1: CAATCTGAATTCCGGTCTCCC
# DNA 2: TGGTGGCTACGACGGGATT
# B5: UUUGUCG (DNA:RNA)
# RNA: GGGAGACCGGAAUUCAGAUUGUCCUUUGUCGUUAAAUCCCGUCGUAGCCACCA
# DNA 1: CAATCTGAATTCCGGTCTCCC
# DNA 2: TGGTGGCTACGACGGGATT
# B6: UUUUUUG (DNA:RNA)
# RNA: B5 RNA with G28U, C30U
# DNA 1: CAATCTGAATTCCGGTCTCCC
# DNA 2: TGGTGGCTACGACGGGATT
# B7: UUGUUGU (DNA:RNA)
# RNA: B1 RNA with A25U, A26U, A27G, G29U
# DNA 1: CAATCTGAATTCCGGTCTCCC
# DNA 2: TGGTGGCTACGACGGGATT
# B8: UUGUUUG (DNA:RNA)
# RNA: B5 RNA with U27G, G28U, C30U
# DNA 1: CAATCTGAATTCCGGTCTCCC
# DNA 2: TGGTGGCTACGACGGGATT
# B9: UUUUGUG (DNA:RNA)
# RNA: B5 RNA with G28U, U29G, C30U
# DNA 1: CAATCTGAATTCCGGTCTCCC
# DNA 2: TGGTGGCTACGACGGGATT
# B10: UUUGUUG (DNA:RNA)
# RNA: B5 RNA with C30U
# DNA 1: CAATCTGAATTCCGGTCTCCC
# DNA 2: TGGTGGCTACGACGGGATT
# B11: UCCUUUG (DNA:RNA)
# RNA: B5 RNA with U26C, U27C, G28U, C30U
# DNA 1: CAATCTGAATTCCGGTCTCCC
# DNA 2: TGGTGGCTACGACGGGATT
# B12: UUGUCGU (DNA:RNA)
# RNA: B1 RNA with A25U, A26U, A27G, G29C
# DNA 1: CAATCTGAATTCCGGTCTCCC
# DNA 2: TGGTGGCTACGACGGGATT
# B13: UUUGUCC (DNA:RNA)
# RNA: B5 RNA with G31C
# DNA 1: CAATCTGAATTCCGGTCTCCC
# DNA 2: TGGTGGCTACGACGGGATT
# B14: UGACACA (DNA:RNA)
# RNA: B5 RNA with U26G, U27A, G28C, U29A, G31A
# DNA 1: CAATCTGAATTCCGGTCTCCC
# DNA 2: TGGTGGCTACGACGGGATT
# B15: AAUCAAU (DNA:RNA)
# RNA: B1 RNA with A27U, U28C, G29A, G30A
# DNA 1: CAATCTGAATTCCGGTCTCCC
# DNA 2: TGGTGGCTACGACGGGATT
# B16: GAAAAUG (DNA:RNA)
# RNA: B1 RNA with A25G, U28A, G29A, G30U, U31G
# DNA 1: CAATCTGAATTCCGGTCTCCC
# DNA 2: TGGTGGCTACGACGGGATT
# B17: CCUGCUU (DNA:RNA)
# RNA: B5 RNA with U25C, U26C, U29C, C30U, G31U
# DNA 1: CAATCTGAATTCCGGTCTCCC
# DNA 2: TGGTGGCTACGACGGGATT
# B18: AUGUAGU (DNA:RNA)
# RNA: B1 RNA with A26U, A27G, G29A
# DNA 1: CAATCTGAATTCCGGTCTCCC
# DNA 2: TGGTGGCTACGACGGGATT
# B19: UAUUUGU (DNA:RNA)
# RNA: B1 RNA with A25U, A27U, G29U
# DNA 1: CAATCTGAATTCCGGTCTCCC
# DNA 2: TGGTGGCTACGACGGGATT
# B20: CACGCGU (DNA:RNA)
# RNA: B1 RNA with A25C, A27C, U28G, G29C
# DNA 1: CAATCTGAATTCCGGTCTCCC
# DNA 2: TGGTGGCTACGACGGGATT
# B21: GAAUGCU (DNA:RNA)
# RNA: B1 RNA with A25G, G30C
# DNA 1: CAATCTGAATTCCGGTCTCCC
# DNA 2: TGGTGGCTACGACGGGATT
# B22: GCAUGCU (DNA:RNA)
# RNA: B1 RNA with A25G, A26C, G30C
# DNA 1: CAATCTGAATTCCGGTCTCCC
# DNA 2: TGGTGGCTACGACGGGATT
# B23: GGCAUGC (DNA:RNA)
# RNA: B1 RNA with A25G, A26G, A27C, U28A, G29U, U31C
# DNA 1: CAATCTGAATTCCGGTCTCCC
# DNA 2: TGGTGGCTACGACGGGATT
# B24: GUAUGCU (DNA:RNA)
# RNA: B1 RNA with A25G, A26U, G30C
# DNA 1: CAATCTGAATTCCGGTCTCCC
# DNA 2: TGGTGGCTACGACGGGATT
# B25: GCAUUGC (DNA:RNA)
# RNA: B1 RNA with A25G, A26C, G29U, U31C
# DNA 1: CAATCTGAATTCCGGTCTCCC
# DNA 2: TGGTGGCTACGACGGGATT
# B26: CGCAUGC (DNA:RNA)
# RNA: B1 RNA with A25C, A26G, A27C, U28A, G29U, U31C
# DNA 1: CAATCTGAATTCCGGTCTCCC
# DNA 2: TGGTGGCTACGACGGGATT
# B27: GUCAUGC (DNA:RNA)
# RNA: B5 RNA with U25G, U27C, G28A, C30G, G31C
# DNA 1: CAATCTGAATTCCGGTCTCCC
# DNA 2: TGGTGGCTACGACGGGATT
# B28: GCCAUGC (DNA:RNA)
# RNA: B1 RNA with A25G, A26C, A27C, U28A, G29U, U31C
# DNA 1: CAATCTGAATTCCGGTCTCCC
# DNA 2: TGGTGGCTACGACGGGATT
# B29: GUUAUGC (DNA:RNA)
# RNA: B5 RNA with U25G, G28A, C30G, G31C
# DNA 1: CAATCTGAATTCCGGTCTCCC
# DNA 2: TGGTGGCTACGACGGGATT
# B30: UGAGAAA (DNA:RNA)
# RNA: B5 RNA with U26G, U27A, U29A, C30A, G31A
# DNA 1: CAATCTGAATTCCGGTCTCCC
# DNA 2: TGGTGGCTACGACGGGATT
# B31: UCCUACG (DNA:RNA)
# RNA: B5 RNA with U26C, U27C, G28U, U29A
# DNA 1: CAATCTGAATTCCGGTCTCCC
# DNA 2: TGGTGGCTACGACGGGATT
# Target: T1, RBFOX1 RRM
# Test: EMSA; HiTS-Eq, 1 nM pool, 10 min; buffer printed only for the single-RNA assays: 10 mM Tris pH 7.5, 150 mM NaCl, 3.4 mM EDTA, 0.001% NP-40, 30 C
# Conditions: tags: His6 N-terminal (pET28a); label: 5' 32P
# Method in brief: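 Relative association constants, normalised to the cognate motif, were derived by comparing read counts of each RNA species with those of the control reaction. The RNA sequenced was the free fraction, separated by 8% native PAGE after a 10 min equilibration in 50 µL of 1 nM 5′-radiolabelled RNA (7 randomized nucleotides) with increasing concentrations of purified wild-type or mutant RbFox RRM.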
row,Binder,binding signal
1,B1,0.00783 KA relative to UGCAUGU
2,B2,0.0132 KA relative to UGCAUGU
3,B3,0.0022 KA relative to UGCAUGU
4,B4,0.00577 KA relative to UGCAUGU
5,B5,0.0272 KA relative to UGCAUGU
6,B6,0.0341 KA relative to UGCAUGU
7,B7,0.0241 KA relative to UGCAUGU
8,B8,0.0392 KA relative to UGCAUGU
9,B9,0.0302 KA relative to UGCAUGU
10,B10,0.0349 KA relative to UGCAUGU
11,B11,0.0195 KA relative to UGCAUGU
12,B12,0.0256 KA relative to UGCAUGU
13,B13,0.0149 KA relative to UGCAUGU
14,B14,0.00643 KA relative to UGCAUGU
15,B15,0.000959 KA relative to UGCAUGU
16,B16,0.00709 KA relative to UGCAUGU

row,Binder,binding signal
1,B17,0.0137 KA relative to UGCAUGU
2,B18,0.00813 KA relative to UGCAUGU
3,B19,0.0237 KA relative to UGCAUGU
4,B20,0.00634 KA relative to UGCAUGU
5,B21,0.0201 KA relative to UGCAUGU
6,B22,0.779 KA relative to UGCAUGU
7,B23,0.627 KA relative to UGCAUGU
8,B24,0.018 KA relative to UGCAUGU
9,B25,0.0184 KA relative to UGCAUGU
10,B26,0.895 KA relative to UGCAUGU
11,B27,0.0144 KA relative to UGCAUGU
12,B28,0.0131 KA relative to UGCAUGU
13,B29,0.0151 KA relative to UGCAUGU
14,B30,0.016 KA relative to UGCAUGU
15,B31,0.00598 KA relative to UGCAUGU
